# Results from PubChem BioAssay (Tox21).
# Inconclusive results are not listed. Calls of active or inactive are those of the source. Calls come from the whole dose curve; as a rule, active = well fitted cell-killing curve with a large enough effect in the repeat runs; inconclusive = weak or mixed curves, or effect the other way; inactive = flat fitted curve, though single readings scatter.
# Assay: qHTS assay to identify small molecule antagonists of the androgen receptor (AR) signaling pathway using the MDA cell line in the presence of 0.5 nM R1881 - cell viability counter screen (AID 1259242); note: nearly all actives have a fitted effect of over 45% in size
# Conditions: MDA-kb2 viability, CellTiter-Fluor protease fluorescence, 16 h; series mostly up to 92.4 µM; viability change, negative = cytotoxic: at the top concentration
# From the text: U.S. Tox21 Program National Center for Advancing Translational Sciences [NCATS] NIH Chemical Genomics Center [NCGC] U.S. Environmental Protection Agency [EPA] National Institutes of Environmental Health Sciences [NIEHS] National Toxicology Program [NTP] U.S. Food and Drug Administration [FDA] Tox21 Assay Overview: Androgen receptor (AR) is an important member of the nuclear receptor family. Its signaling plays a critical role in AR-dependent prostate cancer and other androgen related diseases. Considerable attention has been given in the past decades to develop methods to study and screen for the environmental chemicals that have the potential to interfere with metabolic homeostasis, reproduction, developmental and behavioral functions. Therefore AR binding assay for screening androgen antagonists can be used to identify potential endocrine disruptors. MDA-kb2 cells (from ATCC, deposited by Wilson et al.) were used to screen for AR inhibitors against Tox21 compound libraries. These cells are human breast carcinoma cells that were stably transfected with a luciferase reporter gene under control of the MMTV promoter that contains response elements for both androgen receptor (AR) and glucocorticoid receptor (GR). The current screening for identification of AR inhibitors against Tox21 libraries used lower concentration of (0.5 nM) R1881 as a stimulator. The cytotoxicity of the Tox21 compound libraries against MDA-kb2 cell line was tested by measuring live-cell protease activity using CellTiter-Fluor assay in the same wells.
# Tox21 Assay Protocol Summary: MDA-kb2 cells (cells cultured without CO2) were dispensed at 3,000 cells/well in 4 uL of culture medium into white wall/solid-bottom 1536-well plates (Corning Life Sciences, Corning, NY) using a Multidrop Combi (ThermoFisher Scientific, Waltham, MA) dispenser. After the assay plates were incubated at a 37C and 0% CO2 for 5 hr, 23 nL of compounds dissolved in DMSO, positive controls or DMSO only was transferred to the assay plate by a Pintool station (Kalypsys, San Diego, CA). The transfer of compounds was followed by the addition of 1 uL of 0.5 nM (final concentration) agonist (R1881)/culture medium using a Flying Reagent Dispenser (FRD, Aurora Discovery, San Diego, CA). The plates were incubated at 37C and 0% CO2 for 16 hr. For cytotoxicity assay, 1 uL of CellTiter-Fluor reagent (Promega Corporation, Madison, WI) was added to each well using the FRD and after 30 min incubation at 37C and 0% CO2, The fluorescence intensity was measured using ViewLux plate reader (PerkinElmer, Shelton, CT).
# % is set by controls: 0 for no effect and ±100 for the full control effect; potency is the fitted concentration of half-maximal effect.
SMILES,Potency,"viability change, negative = cytotoxic"
CC(=O)[O-].CC(=O)[O-].[Hg+2],7.7 µM (active),–
Clc1ccc(C(Cl)(Cl)Cl)c(Cl)c1,–,0.171% (inactive)
NNC(=O)c1ccccc1,–,1.14% (inactive)
O=C(Cl)c1ccc(Cl)cc1,–,0.109% (inactive)
COc1ccc(OC)c(C=O)c1,–,0.655% (inactive)
Cc1cc(Cl)ccc1O[C@H](C)C(=O)O,–,0.842% (inactive)
c1ccc2cc3c(cc2c1)-c1cccc2cccc-3c12,–,2.95% (inactive)
Cc1cc(C(F)(C(F)(F)F)C(F)(F)F)ccc1NC(=O)c1cccc(I)c1C(=O)NC(C)(C)CS(C)(=O)=O,–,4.33% [at 42.5 µM] (inactive)
CC(O)C#N (stereo not given),–,-1.81% (inactive)
Clc1ccc(Oc2ccccc2)cc1,–,1.02% (inactive)
FC(Cl)(Cl)Cl,–,0.071% (inactive)
FC(F)(F)c1cccc(C2=CCN(CCc3ccc4ccccc4c3)CC2)c1,–,0.562% [at 42.5 µM] (inactive)
CCN(CC)C(=S)[S-].CCN(CC)C(=S)[S-].[Zn+2],–,-18.9% (inactive)
SCc1ccco1,–,-3.95% (inactive)
C[C@@H](Oc1ccc(Cl)cc1Cl)C(=O)O,–,11.4% (inactive)
[CH3][Hg][Cl],21.6 µM (active),–
Nc1ccccc1C(=O)OC/C=C/c1ccccc1,–,2.54% (inactive)
ClC(Cl)=C(c1ccc(Cl)cc1)c1ccc(Cl)cc1,inactive,–
CN(C)C(=S)[S-].CN(C)C(=S)[S-].[Cu+2],5.92 µM (active),–
Oc1cccc(-c2ccccc2)c1,–,0.894% (inactive)

SMILES,Potency,"viability change, negative = cytotoxic"
c1ccc(OCC2CO2)cc1 (stereo not given),–,8.51% (inactive)
CC(C)CC(C)N (stereo not given),–,-0.0362% (inactive)
CCOP(=S)(OCC)SCS(=O)(=O)CC,–,2.27% (inactive)
Cc1cc(C)cc(OP(=O)(Oc2cc(C)cc(C)c2)Oc2cc(C)cc(C)c2)c1,–,0.0262% (inactive)
C[C@H]1CC[C@@H]2[C@@H](C)[C@H]3[C@H](C[C@H]4[C@@H]5CC=C6CC(O[C@@H]7O[C@H](CO)[C@H](O)[C@H](O[C@@H]8O[C@H](CO)[C@@H](O)[C@H](O)[C@H]8O)[C@H]7O[C@H]7O[C@@H](C)[C@H](O)[C@@H](O)[C@H]7O)CC[C@]6(C)[C@H]5CC[C@]34C)N2C1 (stereo not given in full),25.1 µM (active),–
CC(=O)[O-].[Tl+],–,-0.0833% (inactive)
Cc1ccc(CCl)cc1,–,0.312% (inactive)
Oc1ccc(C2(c3ccc(O)cc3)c3ccccc3-c3ccccc32)cc1,–,-28.4% (inactive)
Cl/C=C\CCl,–,0.1% (inactive)
C[As+](C)(C)CC(=O)[O-],–,-0.372% (inactive)
CC(C)[C@H](C(=O)OC(C#N)c1cccc(Oc2ccccc2)c1)c1ccc(OC(F)F)cc1 (stereo not given in full),–,4.42% (inactive)
O=[N+]([O-])c1cc([N+](=O)[O-])c2ccccc2c1,–,-7% (inactive)
ClC1=C(Cl)C2(Cl)C3C(Cl)C(Cl)CC3C1(Cl)C2(Cl)Cl (stereo not given),inactive,–
O=C(CCCN1CCC2(CC1)C(=O)NCN2c1ccccc1)c1ccc(F)cc1,–,-15.9% [at 42.5 µM] (inactive)
N#C/C=C/c1ccccc1,–,0.222% (inactive)
C[C@]12CC[C@H]3[C@@H](CCC4=CC(=O)CC[C@@]43C)[C@@H]1CC[C@@H]2O,–,0.772% (inactive)
O=C(CBr)c1ccc(O)cc1,–,0.218% (inactive)
CC(C)(COCC1CO1)COCC1CO1 (stereo not given),–,3.49% (inactive)
Clc1ccc(CCC(Cn2ccnc2)Sc2c(Cl)cccc2Cl)cc1 (stereo not given),–,-18.2% [at 42.5 µM] (inactive)
CN(CCCC(O)c1cccnc1)N=O (stereo not given),–,1.55% (inactive)
